According to the supplement of paper PMC8728848:
This is one part of a sample in which the strongest signals are shown more often than they occur.

Assays:
Experiment in all cases: glycan array binding signal (z-score within array); higher = stronger binding
Details in all cases: glycan notation: IUPAC condensed, linker removed
[1] = biological target: Fuc(a1-2)Gal(b1-3)GalNAc(b1-3)Gal(a1-4)Gal(b1-4)Glc
Method in brief: (§1)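 Columns mapping to the same glycan were averaged after glycan names were converted to IUPAC-condensed notation. The data come from 3228 arrays in the Consortium for Functional Glycomics database, limited to those with an available protein sequence. Binding is reported as a within-array Z-score averaged across arrays of one protein sequence and across linkers.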

[2] = biological target: Fuc(a1-2)Gal(b1-3)[Fuc(a1-4)]GlcNAc
Method in brief: as §1

[3] = biological target: Fuc(a1-2)[Gal(a1-3)]Gal(b1-3)GlcNAc(b1-2)Man(a1-3)[Fuc(a1-2)[Gal(a1-3)]Gal(b1-3)GlcNAc(b1-2)Man(a1-6)]Man(b1-4)GlcNAc(b1-4)GlcNAc
Method in brief: as §1

[4] = biological target: Fuc(a1-2)[GalNAc(a1-3)]Gal
Method in brief: as §1

[5] = biological target: Fuc(a1-2)[GalNAc(a1-3)]Gal(b1-4)GlcNAc(b1-3)Gal(b1-4)GlcNAc(b1-3)Gal(b1-4)GlcNAc
Method in brief: as §1

[6] = biological target: Fuc(a1-3)[Gal(b1-4)]GlcNAc(b1-4)Gal(b1-4)[Fuc(a1-3)]GlcNAc(b1-4)Gal(b1-4)[Fuc(a1-3)]GlcNAc
Method in brief: as §1

[7] = biological target: Fuc(a1-3)[Gal(b1-4)]GlcNAc6S
Method in brief: as §1

[8] = biological target: Fuc(a1-3)[Gal3S(b1-4)]GlcNAc6S
Method in brief: as §1

[9] = biological target: Fuc(a1-3)[Neu5Ac(a2-3)]Gal(b1-4)GlcNAc(b1-3)GalNAc
Method in brief: as §1

[10] = biological target: Gal(a1-3)Gal(b1-4)[Fuc(a1-3)]GlcNAc
Method in brief: as §1

[11] = biological target: Gal(a1-3)Gal(b1-4)[Fuc(a1-3)]GlcNAc(b1-2)Man(a1-3)[Gal(a1-3)Gal(b1-4)[Fuc(a1-3)]GlcNAc(b1-2)Man(a1-6)]Man(b1-4)GlcNAc(b1-4)GlcNAc
Method in brief: as §1

[12] = biological target: Gal(a1-4)Gal(b1-4)GlcNAc(b1-3)Gal(b1-4)Glc
Method in brief: as §1

[13] = biological target: Gal(b1-3)GalNAc
Method in brief: as §1

[14] = biological target: Gal(b1-3)GalNAc(b1-4)Gal(b1-4)Glc
Method in brief: as §1

[15] = biological target: Gal(b1-4)GlcNAc(b1-2)Man(a1-6)Man(b1-4)GlcNAc(b1-4)GlcNAc
Method in brief: as §1

[16] = biological target: Gal(b1-4)GlcNAc(b1-3)Gal(b1-4)GlcNAc(b1-3)Gal(b1-4)GlcNAc
Method in brief: as §1

[17] = biological target: Gal3S(b1-4)GlcNAc
Method in brief: as §1

[18] = biological target: Gal3S4S(b1-4)GlcNAc
Method in brief: as §1

[19] = biological target: GlcA(b1-6)Gal
Method in brief: as §1

[20] = biological target: GlcNAc(a1-4)Gal(b1-4)GlcNAc(b1-3)Gal(b1-4)Glc
Method in brief: as §1

[21] = biological target: GlcNAc(a1-4)Gal(b1-4)GlcNAc(b1-3)Gal(b1-4)GlcNAc
Method in brief: as §1

[22] = biological target: GlcNAc(a1-4)Gal(b1-4)GlcNAc(b1-3)Gal(b1-4)[Fuc(a1-3)]GlcNAc(b1-3)Gal(b1-4)[Fuc(a1-3)]GlcNAc
Method in brief: as §1

[23] = biological target: GlcNAc(b1-4)GlcNAc(b1-4)GlcNAc(b1-4)GlcNAc(b1-4)GlcNAc(b1-4)GlcNAc
Method in brief: as §1

[24] = biological target: Man(a1-2)Man(a1-3)[Man(a1-6)]Man(a1-6)[Man(a1-2)Man(a1-3)]Man(b1-4)GlcNAc(b1-4)GlcNAc
Method in brief: as §1

[25] = biological target: Neu5Ac(a2-3)Gal(b1-4)[Fuc(a1-3)]GlcNAc
Method in brief: as §1

[26] = biological target: Neu5Ac(a2-3)Gal(b1-4)[Fuc(a1-3)]GlcNAc(b1-6)[Gal(b1-3)]GalNAc
Method in brief: as §1

[27] = biological target: Neu5Ac(a2-3)Gal(b1-4)[Fuc(a1-3)]GlcNAc(b1-6)[Neu5Ac(a2-3)Gal(b1-3)]GalNAc
Method in brief: as §1

[28] = biological target: Neu5Ac(a2-3)GalNAc
Method in brief: as §1

[29] = biological target: Neu5Ac(a2-6)Gal(b1-4)GlcNAc6S
Method in brief: as §1

[30] = biological target: Neu5Ac(b2-6)Gal(b1-4)GlcNAc
Method in brief: as §1

B1: Eap (Staphylococcus aureus), A0A7L5PYT7 (protein)
chain: MKFKSLITTTLALGVLASTGANFNNNEAAAAAKPLDKSSSSLHHGYSKVHVPYAITVNGTSQNILSSLTFNKNQNISYKDLEDRVKSVLKSDRGISDIDLRLSKQAKYTVYFKNGTKKVIDLKAGIYTADLINTSEIKAININVDTKKQVEDKKKDKANYQVPYTITVNGTSQNILSNLTFNKNQNISYKDLEDKVKSVLESNRGITDVDLRLSKQAKYTVNFKNGTKKVIDLKSGIYTANLINSSDIKSININVDTKKHIENKAKRNYQVPYSINLNGTSTNILSNLSFSNKPWTNYKNLTSQIKSVLKHDRGISEQDLKYAKKAYYTVYFKNGGKRILQLNSKNYTANLVHAKDVKRIEITVKTGTKAKADRYVPYTIAVNGTSTPILSDLKFTGDPRVGYKDISKKVKSVLKHDRGIGERELKYAKKATYTVHFKNGTKKVININSNISQLNLLYVQDIKKIDIDVKTGTKAKADSYVPYTIAVNGTSTPILSKLKISNKQLISYKYLNDKVKSVLKSERGISDLDLKFAKQAKYTVYFKNGKKQVVNLKSDIFTPNLFSAKDIKKIDIDVKQYTKSKKNK
glycan array binding signal (z-score) [1]: 0.012
glycan array binding signal (z-score) [2]: -0.514
glycan array binding signal (z-score) [3]: -0.498
glycan array binding signal (z-score) [4]: -0.319
glycan array binding signal (z-score) [5]: 3.63
glycan array binding signal (z-score) [6]: -0.587
glycan array binding signal (z-score) [7]: 1.35
glycan array binding signal (z-score) [8]: 4.89
glycan array binding signal (z-score) [9]: 3.33
glycan array binding signal (z-score) [10]: -0.392
glycan array binding signal (z-score) [11]: -0.414
glycan array binding signal (z-score) [12]: -0.4
glycan array binding signal (z-score) [13]: -0.063
glycan array binding signal (z-score) [14]: -0.183
glycan array binding signal (z-score) [15]: -0.437
glycan array binding signal (z-score) [16]: -0.513
glycan array binding signal (z-score) [17]: -0.007
glycan array binding signal (z-score) [18]: 1.97
glycan array binding signal (z-score) [19]: -0.24
glycan array binding signal (z-score) [20]: 4.14
glycan array binding signal (z-score) [21]: 4.58
glycan array binding signal (z-score) [22]: 8.99
glycan array binding signal (z-score) [23]: -0.455
glycan array binding signal (z-score) [24]: -0.331
glycan array binding signal (z-score) [25]: -0.563
glycan array binding signal (z-score) [26]: -0.08
glycan array binding signal (z-score) [27]: -0.297
glycan array binding signal (z-score) [28]: -0.425
glycan array binding signal (z-score) [29]: -0.392
glycan array binding signal (z-score) [30]: -0.365
